High-throughput results from PubChem BioAssay.
This is a sample that favours compounds with a hit; in the whole collection about 8.2% have one here.
MCF10A rerep: induces DNA re-replication in MCF 10a normal breast cells. MCF 10A DNA re-replication, Hoechst nuclear intensity, 48 h. Potency, µM (titrated, usually from 46.1 µM), for inactives: at the top dose activity, positive = re-replication, usual class: activators. 350,000 compounds, 2.9% hits; further: % of control where 0% means no effect; nearly all actives have a fitted effect of over 50% in size
ELG1 repair inh: blocks ELG1-dependent DNA repair in HEK293T cells. HEK293T ELG1-luciferase reporter, luminescence, 16 h; DNA damage induced by 5-fluorouridine. Potency, µM (titrated, usually from 46.1 µM), without a hit: at the top dose activity change, negative = inhibition, usual class: inhibitors. 330,000 compounds, 2.3% hits. AID 504467; further: on the % scale 0 is the no-effect control and ±100 the full control effect; nearly all actives have a fitted effect of over 55% in size
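Step one: seed 2,000 cells per well. Step two: pin-transfer compound or DMSO alongside 5-fluorouridine. Step three: incubate 16 hr, 37 °C, 5% CO2. Step four: add ONE-Glo, wait 30 min, read luminescence.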
KB-V1 MDR tox: KB-V1 MDR subline cytotoxicity; AID 1347076; KB-V1 MDR cells viability, CellTiter-Glo, 72 h; Potency, µM (doses to about 46.1 µM), usual class: cytotoxic; 400,000 compounds, 3.4% hits; further: on the % scale 0 is the no-effect control and ±100 the full control effect; nearly all actives have a fitted effect of over 60% in size
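KB-V1 cells (P-gp-expressing MDR subline of KB-3-1) in phenol-red-free DMEM with 10% FBS were exposed to library compounds over a concentration series for 72 h at 37 degrees C. Viability read by CellTiter-Glo luminescence; concentration-effect curves fitted after normalization.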
SW480 rereplic: inducers of DNA re-replication in SW480 colon cancer cells; SW480 DNA re-replication, Hoechst DNA content imaging, 48 h; Potency, µM (highest dose often 46.1 µM), for the others: at the top dose re-replication activation, hits mostly activators; 340,000 compounds, 1.8% hits; AID 624297; further: % of control where 0% means no effect; nearly all actives have a fitted effect of over 55% in size
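Treated cells incubate 48 hr (37 C, 5% CO2), are stained 40 min with Hoechst, and nuclear fluorescence is enumerated; a rise in nuclei with high DNA signal marks re-replication.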
KB-3-1 tox: KB-3-1 parental cell cytotoxicity; KB-3-1 viability, CellTiter-Glo ATP luminescence, 72 h; Potency, µM (highest dose often 46.1 µM), most hits filed as cytotoxic; 400,000 compounds, 1.4% hits; AID 1347075; further: on the % scale 0 is the no-effect control and ±100 the full control effect; nearly all actives have a fitted effect of over 60% in size
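Multi-concentration cytotoxicity screen in KB-3-1 cells grown in DMEM lacking phenol red with 10% FBS. After 72 h at 37 °C with compound, ATP-dependent luminescence was recorded.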
The depositor's hits bear a star; [ ] = remark or other dose. The call rests on the fitted dose curve; in most records, active means well fitted curve in the direction sought with a large enough effect; inconclusive means small, poorly fitted or top-dose-only effect, or another doubt; inactive means no such curve, though single readings can be large; an effect the other way counts as inactive or inconclusive. Potency means the concentration at half of the fitted maximal effect.

What do the screens show for `COCc1nnc(NC(=O)c2ccc(S(=O)(=O)N(C)c3ccccc3)cc2)o1`?
MCF10A rerep: -2.0%; ELG1 repair inh: 1.0%; KB-V1 MDR tox: inactive; SW480 rereplic: inconclusive; KB-3-1 tox: inconclusive

Results for O=C(CC1C[C@H](C(=O)N2CCCCC2)[C@@]2(CCc3ccccc3)c3[nH]c4ccccc4c3CCN2C1=O)NCCc1ccccn1 (stereo partly drawn) ?
MCF10A rerep: 23.8%; KB-V1 MDR tox: 11.6µM*; SW480 rereplic: -53.6%[9.22 µM]; KB-3-1 tox: inconclusive

What do the screens show for `O=C(N/N=C/c1ccccc1O)C1CC(=O)N(c2ccc(Cl)cc2)C1` (stereo not drawn)?
MCF10A rerep: inconclusive; ELG1 repair inh: inconclusive; KB-V1 MDR tox: inactive; SW480 rereplic: 5.8µM*; KB-3-1 tox: inconclusive

What do the screens show for `Cc1ccc(S(=O)(=O)NCC2CCC(C(=O)N3CCN(C)CC3)CC2)cc1` (stereo not drawn)?
MCF10A rerep: 18.4µM*; ELG1 repair inh: 17.3%; KB-V1 MDR tox: inactive; SW480 rereplic: inconclusive; KB-3-1 tox: inactive

What do the screens show for `COc1ccc(-c2nc(N=Nc3ccc(O)cc3)n[nH]2)cc1`?
MCF10A rerep: -3.6%; ELG1 repair inh: 27.1%; KB-V1 MDR tox: inactive; SW480 rereplic: -4.2%; KB-3-1 tox: inactive

Results for Cc1ccc2nc(CSc3nnc(Nc4ccccc4C)s3)cc(=O)n2c1 ?
MCF10A rerep: inconclusive; ELG1 repair inh: 25.9µM*; KB-V1 MDR tox: inactive; SW480 rereplic: -3.2%; KB-3-1 tox: inactive

Results for O=C(Nc1ccc(Cl)cc1)Nc1ccc2c(c1)N1CCN=C1S2 ?
MCF10A rerep: inconclusive; ELG1 repair inh: 23.1µM*; KB-V1 MDR tox: inconclusive; SW480 rereplic: 9.0%; KB-3-1 tox: inactive

How did COc1ccc(CCN2C(=O)CC(NCc3ccc4c(c3)OCO4)C2=O)cc1OC (stereo not drawn) do in these assays?
MCF10A rerep: -3.6%; ELG1 repair inh: -2.4%; KB-V1 MDR tox: inactive; SW480 rereplic: 0.2%; KB-3-1 tox: inactive

What do the screens show for `COc1ccc2cc(C(=O)N/N=C/c3sc4ccccc4c3O)ccc2c1`?
MCF10A rerep: inconclusive; ELG1 repair inh: 18.2%; KB-V1 MDR tox: 23.1µM*; SW480 rereplic: inconclusive; KB-3-1 tox: 13µM*

What do the screens show for `O=C(Nc1ccc(Cl)cc1)c1ccc(Br)cc1F`?
MCF10A rerep: 10.5%; ELG1 repair inh: inconclusive; KB-V1 MDR tox: inactive; SW480 rereplic: -3.1%; KB-3-1 tox: inactive

How did CS(=O)(=O)c1ncc(Cl)c(C(=O)Nc2ccc(N3CCOCC3)cc2)n1 do in these assays?
MCF10A rerep: -4.2%; ELG1 repair inh: -9.2%; KB-V1 MDR tox: inactive; SW480 rereplic: 10.3µM*; KB-3-1 tox: inactive

What do the screens show for `Cc1ccc(C)c(NC(=O)CN2CCCN(Cc3cccc(Cl)c3)S2(=O)=O)c1`?
KB-V1 MDR tox: inconclusive; KB-3-1 tox: inactive

How did CCCNC(=S)N1CCC(Cc2ccccc2)CC1 do in these assays?
MCF10A rerep: 10.8%; ELG1 repair inh: 1.9%; KB-V1 MDR tox: inactive; SW480 rereplic: 1.3%; KB-3-1 tox: inactive

Results for Oc1c(CN2CCOCC2)cc(COCc2ccccc2)c2cccnc12 ?
MCF10A rerep: inconclusive; ELG1 repair inh: inconclusive; KB-V1 MDR tox: inconclusive; SW480 rereplic: 3.66µM*; KB-3-1 tox: inconclusive

Results for Cc1ccc(Cl)c(NC(=O)COC(=O)c2ccccc2C(=O)c2ccc(Cl)c([N+](=O)[O-])c2)c1Cl ?
MCF10A rerep: 2.59µM*; ELG1 repair inh: 18.4µM*; KB-V1 MDR tox: inactive; SW480 rereplic: 3.66µM*; KB-3-1 tox: inconclusive

How did Cc1ccc(-n2sc3ccccc3c2=O)cc1S(=O)(=O)N1CCCCC1 do in these assays?
MCF10A rerep: 16.4µM*; ELG1 repair inh: -2.6%; KB-V1 MDR tox: inconclusive; SW480 rereplic: inconclusive; KB-3-1 tox: inconclusive

Results for c1ccn2cc(-c3ccc4c(c3)OCCO4)nc2c1 ?
MCF10A rerep: 1.7%; ELG1 repair inh: inconclusive; KB-V1 MDR tox: inconclusive; SW480 rereplic: -2.6%; KB-3-1 tox: inconclusive
